In the library only some 2.3% were active in any assay of this set; here they are far more common.
MITF TRPM1 inh: inhibitors of MITF-dependent TRPM1 promoter reporter, primary screen, cell-based, SK-MEL-5, single point, luciferase. inhibition, % at 12.5 µM. 330,000 tested, 0.83% active. SK-MEL-5 TRPM1 promoter luciferase, 24 h;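 active = mean inhibition across replicates of 60% or more, whatever share of single replicates reaches that level; inconclusive = some that reach 60%, reason not given; inactive = mean inhibition across replicates below 60%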
LMP1 NFkB inh: EBV LMP1-driven NF-kappaB luciferase reporter inhibitors, primary screen, cell-based, luminescence, single point; LMP1-induced NF-kappaB luciferase reporter cells; inhibition, % at 12.5 µM; 350,000 tested, 0.69% active; AID 504558, 2011; in the data active = inhibition above about 41%; inconclusive = no clear call, values can overlap the other calls;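 also: 0% = neutral control wells and 100% = reference inhibitor control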
697 NFkB inh: inhibitors of PMA/ionomycin-induced NF-kB reporter, 697 cells, primary screen, B-cell NF-kB inhibitor project, cell-based, luminescence, uHTS; 330,000 tested, 0.33% active; AID 435022, 2010; 697 B-cell NF-kB luciferase reporter, 16 h; inhibition, % at 4 µM; in the data active = inhibition above about 35%
Shn3 3UTR inh: reduction of Shn3 3'UTR firefly luciferase signal, primary screen, Schnurri-3 inhibitor project, cell-based, Clone20 osteoblasts, set 2; Clone20 osteoblast Shn3 3'UTR firefly luciferase, 24 h; inhibition, % at 12.5 µM; 360,000 tested, 0.52% active; AID 588674, 2011;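 active = mean inhibition of at least 75% with every replicate also reaching 75%; inconclusive = mean inhibition at least 75% but some replicate below; inactive = mean inhibition below 75%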;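 also: 0% = median of neutral control wells and 100% = pilot-screen positive control compound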
Jurkat NFkB inh: inhibitors of induced NF-kB luciferase reporter, primary screen, TCR NF-kB activation inhibitor project, cell-based, luminescence, uHTS; inhibition, % at 4 µM; 330,000 tested, 0.53% active; AID 435003, 2010; Jurkat, PMA/ionomycin-induced NF-kB luciferase reporter; in the data active = inhibition above about 50%
Gli-Sufu block: Gli-Sufu pathway antagonists, primary screen, luciferase luminescence, Sufu-KO-LIGHT cells, uHTS | inhibition, % at 5 µM | 340,000 tested, 0.74% active | Sufu-KO-LIGHT fibroblasts, Gli luciferase reporter luminescence | AID 588413, 2011;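 active = inhibition above about 55%, limit read from the data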;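 also: 0% = DMSO-treated cells and 100% = wells with medium but no cells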
Active calls of the source: *; ? = inconclusive; nt = no result shown.

SMILES	MITF TRPM1 inh	LMP1 NFkB inh	697 NFkB inh	Shn3 3UTR inh	Jurkat NFkB inh	Gli-Sufu block
CCOCCCNC(=O)/C(C#N)=C/c1cc(OC)c(O)c([N+](=O)[O-])c1	9	-6	-22	-7	13	-2
COc1ccc2sc3c(=O)[nH]c4ccccc4c3c2c1	46	88*	-42	9	3	8
Cc1ccc(S(=O)(=O)NCCSc2nnnn2-c2ccc(C(N)=O)cc2)cc1	3	-7	2	10	5	-3
Cc1ccc(-c2nc(-c3ccccn3)no2)cc1Cl	83*	68*	-116	70	13	4
CC(Oc1ccc(F)cc1)C(=O)Nc1nc(-c2ccccn2)cs1 (configuration not stated)	65*	14	8	62	9	7
Cc1c(NC(=O)c2cccc(NC(=O)COc3ccccc3C#N)c2)c(=O)n(-c2ccccc2)n1C	51	54*	11	10	23	-39
CCOC(=O)C1=CCC(c2ccco2)N(S(=O)(=O)c2ccc(C)cc2)C1 (configuration not stated)	nt	nt	nt	-6	nt	nt
Cn1c(CCC(=O)OCC(=O)Nc2ccc(Oc3ccccc3)cc2)nc(=O)c2ccccc21	-19	-1	1	2	-7	-7
O=C(Nc1ccc(Oc2ccccc2)cc1)C1CCN(c2c3c(nc4ncnn24)CCC3)CC1	26	33	-16	82	16	70*
Nc1ccc(NC(=O)c2cccs2)cc1	nt	-4	-7	-16	-11	-13
Cc1nc2cc(-c3cccc(F)c3)nn2c(C)c1CCC(=O)NC(C)c1ccc2c(c1)OCCO2 (configuration not stated)	7	7	19	35	-3	14
O=c1c2c3c(sc2ncn1/N=C/c1ccc([N+](=O)[O-])o1)CCCC3	82*	-77	-50	-12	34	10
Cc1ccc(-c2cc(NC=O)c3ncc(-c4cnn(C)c4)n3c2)cc1	nt	nt	nt	21	nt	nt
CN(C)CCNC(=O)/C(=C/c1ccc(-c2cccc([N+](=O)[O-])c2)o1)NC(=O)c1ccccc1	-1	10	19	-26	-7	3
CN(C)c1ccc(C(=S)Nc2ccccc2)cc1	-19	3	-228	-43	-77	-2
Cc1ccc(Cn2c(O)c(N=NC(=S)Nc3ccccc3F)c3cc(S(=O)(=O)N4CCOCC4)ccc32)cc1	9	36	nt	51	nt	1
Cc1ccsc1C(=O)OCC(=O)c1cc(C)n(C)c1C	58	51*	-197	32	-149	-40
CC1=NNC(=O)/C1=C\c1cn(-c2ccccc2)nc1-c1cccs1	98*	10	-20	64	35	-9
CCCCOC(=O)C1=C(C)NC(=O)NC1c1cccc([N+](=O)[O-])c1 (configuration not stated)	7	15	-49	26	-16	46
CC(=O)c1cnc2nc(SCc3cccc(C)c3)nn2c1C	-27	4	-38	2	-29	-3
COc1ccc(CCn2c(=S)[nH]c3cc(C(=O)NCc4ccco4)ccc3c2=O)cc1OC	91*	24	-25	65	1	21
Oc1cc(-c2cccnc2)cc2cccnc12	51	-4	-1	89*	0	29
CCn1c2ccccc2c2cc(/C=N/NC(=O)c3ccc(O)cc3)ccc21	-1	84*	-25	-11	20	3
CC1(C(=O)NS(=O)(=O)c2ccccc2C(F)(F)F)CCN1C(=O)CCc1cccs1 (configuration not stated)	nt	nt	nt	9	nt	nt
N#CC(C#N)=C1C=CC=CN1/C(=C\c1ccco1)C(=O)c1ccc(Cl)cc1	90*	-30	nt	97*	nt	31
CN(C)CC(O)c1ccc(C=Cc2ccc(Cl)cc2)cc1 (configuration not stated)	78*	-66	nt	-22	nt	-33
Cc1sc2ncnc(Sc3nnnn3-c3ccc(Cl)cc3)c2c1C	73*	5	-28	-23	8	18

Source: PubChem
